Test results taken from the supplement of paper PMC12067926.
Unmarked numbers belong to inactive results.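 The calls were made as follows: active = growth AUC significantly below the DMSO wells by Dunnett test; inactive = the rest.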

Test system: Bacillus 1 (Bacillus foraminis)
Assay: relative growth (AUC of 72 h growth curve relative to DMSO control, dAUC) (ratio); higher = more growth (less inhibition), active = hit call of the paper
Conditions: 20 µM
Experimental: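 Environmental bacterial isolates (Iceland stream sediment and Silwood Park soil) and whole stream-sediment communities were grown in LB from a 1:100 dilution with each pesticide at 20 µM (1% DMSO). A600 was read hourly for 72 h and the area under a spline-fitted growth curve (AUC) was computed. dAUC is the mean AUC of 3 biological replicates divided by the mean AUC of the DMSO controls. Significance was tested by Dunnett's test against the DMSO control.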

Compound	relative growth
O=C(Nc1ccc(F)cc1F)c1cccnc1Oc1cccc(C(F)(F)F)c1	1.07
CN(C)C(CSS(=O)(=O)O)CSS(=O)(=O)O	1.07
CS(=O)(=O)NC(=O)c1cc(Oc2ccc(C(F)(F)F)cc2Cl)ccc1[N+](=O)[O-]	1.04
CCCCN(CCCC)SN(C)C(=O)Oc1cccc2c1OC(C)(C)C2	1.03
Cc1c(COC(=O)[C@@H]2[C@H](/C=C(\Cl)C(F)(F)F)C2(C)C)cccc1-c1ccccc1 (racemic)	0.976
COP(=O)(NC(C)=O)SC (stereo not given)	1.02
CC1(C(=O)Nc2ccc(O)c(Cl)c2Cl)CCCCC1	1.01
Cc1ccc(/N=C/N(C)/C=N/c2ccc(C)cc2C)c(C)c1	1.01
O=C(O)c1nc(Cl)ccc1Cl	0.984
Cc1cc(C)nc(Nc2ccccc2)n1	1.08
CCCC(Cn1cncn1)c1ccc(Cl)cc1Cl (stereo not given)	1.1
Fc1ccc(Oc2ccnc3cc(Cl)cc(Cl)c23)cc1	1.04
C[N+](C)(C)CCCl	0.969
O=C(O)COc1ccc(Cl)cc1Cl	1.09
N#C/N=C1\SCCN1Cc1ccc(Cl)nc1	1.08
CCCN(CCC)C(=O)SCc1ccccc1	0.998
CSc1nnc(C(C)(C)C)c(=O)n1N	0.94
Cc1cc(C2CC2)nc(Nc2ccccc2)n1	0.911
C#CCOc1ccc(CCNC(=O)C(OCC#C)c2ccc(Cl)cc2)cc1OC (stereo not given)	1.06
C[C@@H]1[C@@H](c2ccc(Cl)cc2)SC(=O)N1C(=O)NC1CCCCC1	1.06

Compound	relative growth
COCC(=O)N(c1c(C)cccc1C)C(C)C(=O)OC (stereo not given)	1.11
COc1ccc(C(=CC(=O)N2CCOCC2)c2ccc(Cl)cc2)cc1OC (mixture of isomers)	0.924
CCNc1nc(Cl)nc(NC(C)C)n1	0.997
CCOCN(C(=O)CCl)c1c(C)cccc1CC	1
CCCCC(C#N)(Cn1cncn1)c1ccc(Cl)cc1 (stereo not given)	0.889
Nc1c([N+](=O)[O-])ccc(Oc2ccccc2)c1Cl	1.02
COc1ccc(-c2ccccc2)cc1NNC(=O)OC(C)C	1.03
CCC(CC)Nc1c([N+](=O)[O-])cc(C)c(C)c1[N+](=O)[O-]	0.931
CS(=O)(=O)c1cc(C(F)(F)F)ccc1C(=O)c1cnoc1C1CC1	1.02
O=C(O)CNCP(=O)(O)O	1.04
CC(C)N(C(=O)COc1nnc(C(F)(F)F)s1)c1ccc(F)cc1	0.999
CCc1cc(C)cc(CC)c1-c1c(OC(=O)C(C)(C)C)n2n(c1=O)CCOCC2	0.912
CC1(C)C(C(=O)OC(C#N)c2cccc(Oc3ccccc3)c2)C1(C)C (stereo not given)	0.917
CC[C@H]1CCC[C@H](O[C@H]2CC[C@H](N(C)C)[C@@H](C)O2)[C@@H](C)C(=O)C2=C[C@@H]3[C@@H](C=C(C)[C@@H]4C[C@@H](O[C@@H]5O[C@@H](C)[C@H](OC)[C@@H](OC)[C@H]5OC)C[C@@H]34)[C@@H]2CC(=O)O1.CC[C@H]1CCC[C@H](O[C@H]2CC[C@H](N(C)C)[C@@H](C)O2)[C@@H](C)C(=O)C2=C[C@H]3[C@@H]4C[C@H](O[C@@H]5O[C@@H](C)[C@H](OC)[C@@H](OC)[C@H]5OC)C[C@H]4C=C[C@H]3C2CC(=O)O1	1.04
CC(COc1ccc(Oc2ccccc2)cc1)Oc1ccccn1 (stereo not given)	1.07
COc1cc(C)c(C(=O)c2c(OC)ccc(Br)c2C)c(OC)c1OC	1.03
CCc1cnc(C2=NC(C)(C(C)C)C(=O)N2)c(C(=O)O)c1 (stereo not given)	1.11
CC1(C)C(C=C(Cl)Cl)C1C(=O)OC(C#N)c1ccc(F)c(Oc2ccccc2)c1 (stereo not given)	0.94
O=C(NCCc1ncc(C(F)(F)F)cc1Cl)c1ccccc1C(F)(F)F	0.999
CCOc1cc(Oc2ccc(C(F)(F)F)cc2Cl)ccc1[N+](=O)[O-]	0.956
